Here are results for 10 molecules from PubChem BioAssay (NCI).

Assay [1] can be described thus: NCI Yeast Anticancer Drug Screen. Data for the rad50 strain (AID 155).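 Further: 0% = growth of vehicle-only cultures of the same strain.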 The following applies: S. cerevisiae rad50 strain growth inhibition, hits give high values. The method in brief: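 Cells are treated with compound, grown, and their growth is then scored against vehicle-only cultures of the same repair-deficient yeast strain.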
A short description of assay [2]: NCI Yeast Anticancer Drug Screen. Data for the mec2-1 strain (AID 157). The following applies: S. cerevisiae mec2-1 strain, hits give high values. Summed up:
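Readout is yeast growth inhibition, normalised to vehicle-treated controls, in the mec2-1 strain exposed to compound.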

A short description of assay [3]: NCI Yeast Anticancer Drug Screen. Data for the sgs1 mgt1 strain (AID 161).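 Further: 0% = growth of cultures given vehicle only.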 The note with it: S. cerevisiae sgs1 mgt1 strain, hits give high values. The method in brief:
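Compounds are added to genetically altered yeast, and growth is compared with cultures given vehicle alone to give percent inhibition.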

The nature of assay [4]: NCI Yeast Anticancer Drug Screen. Data for the cln2 rad14 strain (AID 165).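 Further: 0% = growth equal to vehicle treated cultures.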 The following applies: S. cerevisiae cln2 rad14 strain, hits give high values. The method in brief:
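Relative to vehicle controls, growth inhibition of compound-treated cln2 rad14 yeast was recorded.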

Assay [5] in a line: NCI Yeast Anticancer Drug Screen. Data for the bub3 strain (AID 167). The note with it: S. cerevisiae bub3 mutant strain, hits give high values. The method in brief: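 Part of a panel of yeast mutants defective in DNA damage repair or cell cycle regulation. Each strain is grown with compound, and inhibition is calculated relative to solvent-treated cultures.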
Assay [6] can be described thus: NCI Yeast Anticancer Drug Screen. Data for the mlh1 rad18 strain (AID 175). The following applies: S. cerevisiae mlh1 rad18 strain growth inhibition, hits give high values. Summed up:
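Test agents were incubated with a yeast strain of defined genotype (DNA damage repair defect). Inhibition of growth was derived by comparison with vehicle-exposed cultures.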

Where [7] appears, read: at 5.0 µM (retest, dose inferred, filed as 0.5).
[8] abbreviates: at 50.0 µM (retest, dose inferred, filed as 5.0).

About 79,000 compounds went through this panel and 15% of them were active in at least one assay; those are over-represented in the sample as a whole. Unmarked numbers belong to inactive results. Calls of active or inactive are those of the source. No stated cut-off is given here; in the data, active means growth inhibition above about 70%; inactive means the rest. Where a SMILES comes first, the peptide text is derived from it. [ ]: non-standard residue; d: D form. The star is where a group is joined. mTyr = N[CH](Cc1cccc(O)c1)C(=O)O; Cbz = O=C(OCc1ccccc1)*; OBn = c1ccc(CO*)cc1

For the molecule `O=C1CCCC/C1=C\c1ccc(Cl)c(Cl)c1`, the growth inhibition in assay [1] (setting [7]) was 12%; in assay [1] (setting [8]), 99% (active); in assay [1] (at 50.0 µM) it was 98.7% (active); in assay [2] (setting [7]), 6%; in assay [2] (setting [8]), 100% (active); in assay [2] (at 50.0 µM), 98.6% (active). Besides, the growth inhibition was 47% in assay [3] (setting [7]); 100% (active) in assay [3] (setting [8]); 99% (active) in assay [3] (at 50.0 µM); 5% in assay [4] (setting [7]); 99% (active) in assay [4] (setting [8]); 95.9% (active) in assay [4] (at 50.0 µM). Also, the growth inhibition is 9% in assay [5] (setting [7]); 99% (active) in assay [5] (setting [8]); 98.2% (active) in assay [5] (at 50.0 µM); 18% in assay [6] (setting [7]); 99% (active) in assay [6] (setting [8]); 99.2% (active) in assay [6] (at 50.0 µM).
In the case of `Cc1ccc(S(=O)(=O)N/N=C2\CC(C)OC3=C2CCCCCC3)cc1` (stereo not given), the growth inhibition is 13% in assay [1] (setting [7]); 95% (active) in assay [1] (setting [8]); 75.5% (active) in assay [1] (at 50.0 µM); 0% in assay [2] (setting [7]); 94% (active) in assay [2] (setting [8]); 79.3% (active) in assay [2] (at 50.0 µM). Further, the growth inhibition in assay [3] (setting [7]) is 1%; in assay [3] (setting [8]), 93% (active); in assay [3] (at 50.0 µM), 61.1%; in assay [4] (setting [7]), -3%; in assay [4] (setting [8]) it was 92% (active); in assay [4] (at 50.0 µM) it was 77.5% (active). The growth inhibition in assay [5] (setting [7]) was 1%; in assay [5] (setting [8]), 95% (active); in assay [5] (at 50.0 µM) it was 75.6% (active); in assay [6] (setting [7]) it was 31%; in assay [6] (setting [8]), 95% (active); in assay [6] (at 50.0 µM) it was 67.8%.
Regarding `CCCCN(CCCC)S(=O)(=O)c1ccccc1`, the growth inhibition in assay [1] (setting [7]) is 3%; in assay [1] (setting [8]) it was 27%; in assay [1] (at 50.0 µM), 44.7%; in assay [2] (setting [7]) it was -4%; in assay [2] (setting [8]) it was 3%; in assay [2] (at 50.0 µM) it was 32.4%. The growth inhibition in assay [3] (setting [7]) is 1%; in assay [3] (setting [8]), 52%; in assay [3] (at 50.0 µM), 7.85%; in assay [4] (setting [7]), -1%; in assay [4] (setting [8]), -9%; in assay [4] (at 50.0 µM), -11.4%. Also, the growth inhibition in assay [5] (setting [7]) is 3%; in assay [5] (setting [8]) it was 14%; in assay [5] (at 50.0 µM), 65.5%; in assay [6] (setting [7]), 2%; in assay [6] (setting [8]), 17%; in assay [6] (at 50.0 µM) it was 79% (active).
Regarding `COC(=O)C(Cc1cccc(O)c1)NC(=O)C(CC(=O)OCc1ccccc1)NC(=O)OCc1ccccc1` (stereo not given) (Cbz-Asp(OBn)-[mTyr]-OMe; configuration not given here), the growth inhibition in assay [1] (setting [7]) was -12%; in assay [1] (setting [8]) it was 70% (active); in assay [1] (at 50.0 µM), 77.2% (active); in assay [2] (setting [7]), -6%; in assay [2] (setting [8]) it was 21%; in assay [2] (at 50.0 µM), 74.8% (active). The growth inhibition was 2% in assay [3] (setting [7]); 87% (active) in assay [3] (setting [8]); 85.7% (active) in assay [3] (at 50.0 µM); 9% in assay [4] (setting [7]); 64% in assay [4] (setting [8]); 89.8% (active) in assay [4] (at 50.0 µM). Further, the growth inhibition in assay [5] (setting [7]) is -10%; in assay [5] (setting [8]), 55%; in assay [5] (at 50.0 µM), 91% (active); in assay [6] (setting [7]), -4%; in assay [6] (setting [8]), 75% (active); in assay [6] (at 50.0 µM) it was 80.9% (active).
Consider `NC(=S)C(=S)N=Cc1c(N)[nH]n(-c2ccccc2)c1=O`, for which the growth inhibition in assay [1] (setting [7]) is -13%; in assay [1] (setting [8]), -1%; in assay [1] (at 50.0 µM), 57.8%; in assay [2] (setting [7]), -10%; in assay [2] (setting [8]), 15%; in assay [2] (at 50.0 µM), 48.8%. The growth inhibition in assay [3] (setting [7]) is 9%; in assay [3] (setting [8]), 3%; in assay [3] (at 50.0 µM) it was 53.8%; in assay [4] (setting [7]), 32%; in assay [4] (setting [8]), 26%; in assay [4] (at 50.0 µM), 61.6%. The growth inhibition in assay [5] (setting [7]) was 19%; in assay [5] (setting [8]), 37%; in assay [5] (at 50.0 µM), -10.6%; in assay [6] (setting [7]), -4%; in assay [6] (setting [8]) it was 15%; in assay [6] (at 50.0 µM), 44.6%.
With `OCC1(c2ccccc2)OC1c1ccccc1` (stereo not given), the growth inhibition in assay [1] (setting [7]) is -156%; in assay [1] (setting [8]), -20%; in assay [1] (at 50.0 µM), 72.1% (active); in assay [2] (setting [7]), -50%; in assay [2] (setting [8]), -27%; in assay [2] (at 50.0 µM) it was 62.6%. Besides, the growth inhibition in assay [3] (setting [7]) was -65%; in assay [3] (setting [8]) it was 16%; in assay [3] (at 50.0 µM) it was 37.6%; in assay [4] (setting [7]), -66%; in assay [4] (setting [8]), -34%; in assay [4] (at 50.0 µM) it was 69.5%. The growth inhibition in assay [5] (setting [7]) is -71%; in assay [5] (setting [8]), -51%; in assay [5] (at 50.0 µM), 74.8% (active); in assay [6] (setting [7]), -146%; in assay [6] (setting [8]), -44%; in assay [6] (at 50.0 µM), 68%.
For `O=Cc1cc2ccccc2cc1C=O`, the growth inhibition is 88% (active) in assay [1] (setting [7]); 96% (active) in assay [1] (setting [8]); 86% (active) in assay [1] (at 50.0 µM); 94% (active) in assay [2] (setting [7]); 97% (active) in assay [2] (setting [8]); 87.3% (active) in assay [2] (at 50.0 µM). The growth inhibition in assay [3] (setting [7]) was 84% (active); in assay [3] (setting [8]), 96% (active); in assay [3] (at 50.0 µM) it was 87.2% (active); in assay [4] (setting [7]), 87% (active); in assay [4] (setting [8]), 95% (active); in assay [4] (at 50.0 µM), 88.8% (active). Also, the growth inhibition in assay [5] (setting [7]) is 94% (active); in assay [5] (setting [8]), 96% (active); in assay [5] (at 50.0 µM), 86.5% (active); in assay [6] (setting [7]), 93% (active); in assay [6] (setting [8]), 95% (active); in assay [6] (at 50.0 µM), 86.2% (active).
Consider `Cn1cc(CCC(=O)C2C=CC=CC2=NC(=O)CCCl)c2ccccc21` (stereo not given), for which the growth inhibition in assay [1] (setting [7]) was 11%; in assay [1] (setting [8]), 7%; in assay [1] (at 50.0 µM), -3.6%; in assay [2] (setting [7]), 7%; in assay [2] (setting [8]) it was -6%; in assay [2] (at 50.0 µM), 12.8%. Moreover, the growth inhibition in assay [3] (setting [7]) is -1%; in assay [3] (setting [8]) it was -20%; in assay [3] (at 50.0 µM), -4%; in assay [4] (setting [7]) it was 14%; in assay [4] (setting [8]) it was 14%; in assay [4] (at 50.0 µM) it was 14.3%. Also, the growth inhibition in assay [5] (setting [7]) is 11%; in assay [5] (setting [8]), 7%; in assay [5] (at 50.0 µM), 8.95%; in assay [6] (setting [7]) it was -2%; in assay [6] (setting [8]), 1%; in assay [6] (at 50.0 µM), -17.1%.
For the molecule `Cn1c(=S)c2[nH]c(SCCN3CCCCC3)nc2n(C)c1=O`, the growth inhibition in assay [1] (setting [7]) was 40%; in assay [1] (setting [8]), 54%; in assay [1] (at 50.0 µM) it was 97.2% (active); in assay [2] (setting [7]), 28%; in assay [2] (setting [8]), 46%; in assay [2] (at 50.0 µM), 99.3% (active). Also, the growth inhibition was 20% in assay [3] (setting [7]); 69% in assay [3] (setting [8]); 99.2% (active) in assay [3] (at 50.0 µM); 28% in assay [4] (setting [7]); 28% in assay [4] (setting [8]); 54.5% in assay [4] (at 50.0 µM). Besides, the growth inhibition was 37% in assay [5] (setting [7]); 57% in assay [5] (setting [8]); 97.8% (active) in assay [5] (at 50.0 µM); 22% in assay [6] (setting [7]); 55% in assay [6] (setting [8]); 98.5% (active) in assay [6] (at 50.0 µM).
For `CC1=C(C(=O)NCc2ccccc2)C(c2ccccc2[N+](=O)[O-])C(C(=O)NCc2ccccc2)=C(C)N1`, the growth inhibition in assay [1] (setting [7]) was 16%; in assay [1] (setting [8]), 16%; in assay [1] (at 50.0 µM) it was 71% (active); in assay [2] (setting [7]), 9%; in assay [2] (setting [8]), 9%; in assay [2] (at 50.0 µM), 84.2% (active). In addition, the growth inhibition was -2% in assay [3] (setting [7]); -2% in assay [3] (setting [8]); 81.4% (active) in assay [3] (at 50.0 µM); -4% in assay [4] (setting [7]); -4% in assay [4] (setting [8]); 62.9% in assay [4] (at 50.0 µM). Moreover, the growth inhibition in assay [5] (setting [7]) was 15%; in assay [5] (setting [8]) it was 15%; in assay [5] (at 50.0 µM), 81.1% (active); in assay [6] (setting [7]), 4%; in assay [6] (setting [8]) it was 4%; in assay [6] (at 50.0 µM) it was 77.6% (active).
